Source: PubChem BioAssay (The Scripps Research Institute Molecular Screening Center)
This is a sample that favours compounds with a hit; in the whole collection about 2.3% have one here.
CHO-K1 Ca antag – M1 antagonist counterscreen hit in parental CHO-K1 cells; inhibition, % at 3 µM; 360,000 compounds, 0.6% hits; ATP-induced calcium, Fluo-8 fluorescence;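 active means inhibition above a per-plate cutoff, the plate's mean sample inhibition plus 3 SD, cut at about 24% in these data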
CHO-K1 Ca ag – counter-screen for M1 agonists: effect in parental CHO-K1 cells; activation, % at 3 µM; 360,000 compounds, 0.48% hits; Fluo-8 calcium fluorescence; scaled to maximal ATP response, vehicle zero; in the data active means activation above about 15%;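 further: untransfected CHO-K1 host cells lacking M1 receptor as counterscreen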
CHRM1 antagonist – antagonists of human M1 muscarinic receptor; inhibition, % at 3 µM; CHO-K1 hM1, Fluo-8 calcium fluorescence, ACh EC80 antagonist; 360,000 compounds, 1.3% hits; P11229;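 active means percent inhibition above its own plate's cutoff, namely the mean of that plate's compound wells plus 3 SD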;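 further: peak over basal fluorescence ratio during 140 s after agonist addition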
Target sequence (P11229 whole entry, looked up): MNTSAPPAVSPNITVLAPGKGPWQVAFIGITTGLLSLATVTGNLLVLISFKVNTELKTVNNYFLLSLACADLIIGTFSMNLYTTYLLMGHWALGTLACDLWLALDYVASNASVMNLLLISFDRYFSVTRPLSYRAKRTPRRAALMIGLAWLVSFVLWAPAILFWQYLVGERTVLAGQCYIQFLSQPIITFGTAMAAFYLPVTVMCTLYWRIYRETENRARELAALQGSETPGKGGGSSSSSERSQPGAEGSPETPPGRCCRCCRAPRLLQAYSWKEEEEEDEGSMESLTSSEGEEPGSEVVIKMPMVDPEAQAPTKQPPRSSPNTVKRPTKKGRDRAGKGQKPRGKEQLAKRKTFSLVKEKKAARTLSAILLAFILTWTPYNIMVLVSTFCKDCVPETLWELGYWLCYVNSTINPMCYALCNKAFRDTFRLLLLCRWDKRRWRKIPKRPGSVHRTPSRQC
M1 PAM parental – counter-screen for M1 PAMs: effect in parental CHO-K1 cells; 360,000 compounds, 0.02% hits; ATP EC20, Fluo-8 calcium fluorescence; 0% at ATP EC20, 100% at ATP max; activation, % at 3 µM; AID 602247;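 active means activation above the run cutoff, the mean activation of all test compounds plus 3 SD, cut at about 40% in these data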;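 further: peak over basal fluorescence ratio in a 140 s read after ATP addition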
CHRM1 PAM – positive allosteric modulators of human M1 muscarinic receptor; P11229; CHO-K1 hM1, Fluo-8 calcium fluorescence, ACh EC20; 0% = ACh EC20, 100% = maximal ACh; 360,000 compounds, 0.088% hits; activation, % at 3 µM; in the data active means activation above about 19%, passing the limit was not always enough
M1 ag – activates human CHRM1 receptor; P11229; CHO-K1 hM1, Fluo-8 calcium fluorescence, agonist mode; 0% DMSO, 100% acetylcholine EC100; activation, % at 3 µM; 360,000 compounds, 0.33% hits; AID 588814;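 active means activation above the run's mean compound activation plus 3 SD, cut at about 16% in these data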;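 further: peak over basal fluorescence ratio within a 140 s kinetic read after compound addition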
Large screens that a line does not name were inactive.

COc1ccc(S(=O)(=O)/N=C2/NC(=O)/C(=C\c3cc(OC)c(OC)cc3[N+](=O)[O-])S2)cc1	none
CCc1ccc(CN2CCC(Oc3ccc(C(=O)N4CCCC4)cc3)CC2)cc1	CHRM1 antagonist 82
Cc1ccccc1C1(CCN2CCCCC2)CCOC(C)(C)C1 (stereo not given)	CHRM1 antagonist 52
O=C(O)CCN1CCN(S(=O)(=O)c2ccc3ccccc3c2)CC1	none
COc1cc(Br)cc(CN2CCN(C/C=C/c3ccccc3)CC2)c1O	CHRM1 antagonist 96
O=C(Nc1csc([N+](=O)[O-])c1)Nc1ccccc1Cl	CHO-K1 Ca antag 27, CHO-K1 Ca ag 16, CHRM1 antagonist 41
O=C(Nc1ccc2c(c1)OCCO2)C(=O)NC1CC1	none
CC(=O)NC(c1ccccc1)c1nc(-c2ccc(Cl)cc2)cs1 (stereo not given)	none
Cc1ccc(NC(=O)COC(=O)CCCC2=NS(=O)(=O)c3ccccc3N2)cc1C	none
CCN(CC)CCNC(=O)c1cc(Br)c(N)cc1OC	CHO-K1 Ca antag 35.0
CN(C)/C=N/c1nc2nccc(-c3ccc(F)cc3)n2n1	none
C=CCNC(=S)N1CCN(C2CCCCC2)CC1	none
CCOc1cc(/C=C(/C#N)c2ccc(F)cc2)ccc1OCc1ccc(C(=O)O)o1	CHRM1 PAM 23
CC1CSC(N(C(=O)c2ccc(S(C)(=O)=O)cc2)c2ccc(Cl)cc2)=N1 (stereo not given)	CHO-K1 Ca ag 16
CCOC(=O)c1ccc(NC(=O)CN2CCN(C(=O)C3CCCO3)CC2)cc1 (stereo not given)	none
N#CCCN1CCCN(CCC#N)CCN(CCC#N)CCCN(CCC#N)CC1	none
Cc1ccc(NC(=O)c2cc([N+](=O)[O-])ccc2N2CCCC2)cc1	CHO-K1 Ca ag 17
O=C(Nc1cccc(NC(=O)c2ccccc2Cl)c1)c1ccc([N+](=O)[O-])o1	CHO-K1 Ca ag 17
CCCCCNC(=O)c1ccc(NC(=O)CC2SC(N3CCCC3)=NC2=O)cc1 (stereo not given)	none
COCCNC(=O)C1(C)CCCN(Cc2cn(C)c3ccccc23)C1 (stereo not given)	none
OCCN(CC#CC(O)(c1ccccc1)c1cccc(F)c1)CCO (stereo not given)	none
CCOC(=O)c1sc(NC(=O)CSc2nc(C)cc(C)n2)c(C#N)c1C	none
CCNC(=O)c1ccc(NC(=O)CC2SC(N3CCCC3)=NC2=O)cc1 (stereo not given)	CHRM1 PAM 28
COc1cc(/C=N/N=C2/NC(=O)C(Cc3ccccc3)S2)ccc1O (stereo not given)	CHO-K1 Ca ag 24
O=[N+]([O-])c1ccc2c(c1)C(N1CCN(CCO)CC1)Cc1ccc(F)cc1S2 (stereo not given)	none
CCOC(=O)C1CCCN(CCC(=O)Nc2ccc(Br)c(C)c2)C1 (stereo not given)	M1 ag 24
CCOC(=O)c1c(C)[nH]c(C(=O)COC(=O)c2ccc(N3CCCC3=O)cc2)c1C	CHO-K1 Ca antag 27
O=C(c1ccc(OC2CCN(Cc3ccc(F)cc3)CC2)cc1)N1CCCC1	none
Cc1cc[n+](C(C)C(=O)c2ccc(-c3ccccc3)cc2)cc1 (stereo not given)	CHRM1 antagonist 58
CCn1c(SCC(=O)NCc2ccc(F)cc2)nc2c(c1=O)SC(C)C2 (stereo not given)	none
CC(C)N(C(=S)NCc1ccccc1)C(C)C	CHO-K1 Ca antag 26
COc1cccc(N2CCN(c3ncnc4c3[nH]c3ccc(F)cc34)CC2C)c1 (stereo not given)	CHO-K1 Ca antag 55, CHRM1 antagonist 83
O=c1c(O)c(-c2cccs2)oc2ccccc12	M1 ag 16
CN(C)C(C)(C)C#CC(O)(c1ccccc1)c1ccccc1	CHRM1 antagonist 100
CC(C)(C)c1ccc(-n2nc(C#N)c(Cl)cc2=O)cc1	CHO-K1 Ca antag 30.2, CHRM1 antagonist 44.6
Cc1c(CCOC(=O)CC23CC4CC(CC(C4)C2)C3)sc[n+]1CC(=O)c1ccccc1	none
CCSc1nnc(NC(=O)c2ccccc2C)s1	CHRM1 antagonist 53
Cc1ccccc1C(=O)OC1CCN(C)CC1	CHRM1 antagonist 35
